The entries come from a sample that favours hits as a whole.
IDE exosite inh: exo-site inhibitors of human IDE, primary screen, biochemical, fluorescence anisotropy, probe displacement. Insulin-degrading enzyme (Homo sapiens), P14735. purified IDE, FL-6b probe fluorescence polarization; stronger effect = lower value. z-score at 20 µM. 17,000 tested, 6.3% active. AID 1259349, 2017;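 active means z-score of -3 or lower, meaning strong loss of probe binding signal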;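 further: His-tagged human IDE residues 42-1019 made in E. coli with 30 nM FL-6b probe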
Target sequence (P14735 42-1019 limits assumed): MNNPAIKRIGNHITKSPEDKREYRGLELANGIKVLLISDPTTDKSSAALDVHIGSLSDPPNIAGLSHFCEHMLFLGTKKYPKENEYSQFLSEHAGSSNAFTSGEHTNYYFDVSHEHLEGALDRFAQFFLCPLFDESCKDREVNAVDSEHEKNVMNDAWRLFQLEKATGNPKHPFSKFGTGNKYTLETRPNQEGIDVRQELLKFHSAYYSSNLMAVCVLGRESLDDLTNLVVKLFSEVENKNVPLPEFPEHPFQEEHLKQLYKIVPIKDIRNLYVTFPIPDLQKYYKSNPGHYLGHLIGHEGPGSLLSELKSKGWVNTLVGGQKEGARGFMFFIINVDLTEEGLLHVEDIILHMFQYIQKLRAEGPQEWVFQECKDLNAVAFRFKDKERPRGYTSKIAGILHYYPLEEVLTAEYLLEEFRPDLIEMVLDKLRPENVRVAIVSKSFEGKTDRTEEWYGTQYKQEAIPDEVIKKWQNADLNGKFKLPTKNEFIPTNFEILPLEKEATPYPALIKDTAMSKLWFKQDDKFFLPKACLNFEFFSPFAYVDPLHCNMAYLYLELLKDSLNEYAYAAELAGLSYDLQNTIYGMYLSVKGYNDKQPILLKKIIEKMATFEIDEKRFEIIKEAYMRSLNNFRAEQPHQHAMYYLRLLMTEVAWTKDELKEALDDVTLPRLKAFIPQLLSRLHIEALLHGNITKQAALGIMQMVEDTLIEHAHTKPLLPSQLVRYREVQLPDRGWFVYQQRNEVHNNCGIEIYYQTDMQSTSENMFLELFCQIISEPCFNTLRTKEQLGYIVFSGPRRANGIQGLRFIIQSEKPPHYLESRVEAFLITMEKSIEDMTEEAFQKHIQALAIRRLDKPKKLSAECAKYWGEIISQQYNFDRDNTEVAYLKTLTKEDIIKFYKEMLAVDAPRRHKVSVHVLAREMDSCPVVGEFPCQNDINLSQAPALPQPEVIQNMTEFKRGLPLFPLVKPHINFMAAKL
The depositor's hits bear a star; ! = repeats disagree.

SMILES | IDE exosite inh
CN(C)C(=O)c1cccc(-c2ccc3n(c2=O)C[C@@H]2[C@@H](CO)[C@H](C(=O)NCC4CC4)N[C@H]32)c1 | 0.617
Cc1ccccc1-c1ccc([C@@H]2[C@H]3CN(C(=O)Nc4ccc(F)cc4)CCCCN3[C@H]2CO)cc1 | -0.344
O=C(c1cnccn1)N1CC(=O)N2[C@H](CO)[C@@H](c3ccc(-c4ccc(F)cc4)cc3)[C@@H]2C1 | 2.62
O=C(Nc1ccccc1F)N1CCCCN2[C@@H](CO)[C@@H](c3ccc(/C=C/c4ccccc4)cc3)[C@@H]2C1 | -1.16
O=S(=O)(c1ccccc1F)N1CCCCN2[C@H](CO)[C@H](c3ccc(-c4ccccc4)cc3)[C@H]2C1 | 1.91
CO[C@H]1CN(C)C(=O)c2ccc(NS(=O)(=O)c3c(C)noc3C)cc2OC[C@H](C)NC[C@@H]1C | 2.25
CO[C@@H]1CN(C)C(=O)c2ccc(N)cc2OC[C@@H](C)NC[C@H]1C | -0.547
CCCN1C[C@@H](C)[C@@H](OC)CN(C)C(=O)c2cc(NC(=O)C3CCC3)ccc2OC[C@@H]1C | -0.169
N#Cc1cccc(-c2ccc(C3[C@@H]4CN(Cc5ccccc5)C[C@H]3N4)cc2)c1 (stereo partly specified) | 1.13
O=C(c1cnccn1)N1CC(=O)N2[C@H](CO)[C@@H](c3ccc(C#CCc4ccccc4)cc3)[C@H]2C1 | -2.38
CCS(=O)(=O)N1CCCCN2[C@H](CO)[C@@H](c3ccc(C#Cc4ccccc4OC)cc3)[C@@H]2C1 | -11.4*
CCS(=O)(=O)N1CC2(CN(Cc3cccc(Cl)c3)[C@@H](CO)c3c2c2ccc(OC)cc2n3C)C1 | -0.298
COc1ccc(NC(=O)N2C[C@@H](O)COC[C@H]3O[C@@H](CC(=O)N4CCCCC4)CC[C@@H]32)cc1 | 0.0508
COc1ccc(S(=O)(=O)N2CCCCN3[C@H](C2)[C@H](c2ccc(C#CC4CC4)cc2)[C@@H]3CO)cc1 | 1.63
O=S(=O)(c1ccccc1)N1CCCCN2[C@H](CO)[C@H](c3ccc(C#Cc4ccccn4)cc3)[C@H]2C1 | -3.19*
OC[C@@H]1[C@@H](c2ccc(-c3ccccc3F)cc2)[C@H]2CN(Cc3cncnc3)CCCCN12 | 0.86
O=C(c1ccncc1)N1C[C@@H]2N[C@H](C1)C2c1ccc(-c2ccncc2)cc1 (stereo partly specified) | 3.17
O=C(c1ccc(F)cc1)N1CC(=O)N2[C@H](C1)[C@@H](c1ccc(C#Cc3ccc(F)cc3)cc1)[C@@H]2CO | 1.71
CN(C)CC(=O)N1CC(=O)N2[C@@H](CO)[C@H](c3ccc(/C=C/c4ccccc4)cc3)[C@@H]2C1 | -4.17*
CCCC#Cc1ccc([C@H]2[C@H](CO)N3C(=O)CN(C(=O)c4cccc(F)c4)C[C@@H]23)cc1 | 0.269
Cc1cccc(-c2ccc([C@@H]3[C@@H](CO)N4CCCCN(S(=O)(=O)c5ccccc5C)C[C@H]34)cc2)c1 | 2.09
CCC(=O)N1CC(=O)N2[C@H](C1)[C@H](c1ccc(C#CC(C)C)cc1)[C@@H]2CO | 1.63
COCC(=O)N1C[C@@H](C)[C@H](OC)CN(C)C(=O)c2ccc(NC(=O)Nc3cccc(F)c3)cc2OC[C@@H]1C | -0.358
CCCNC(=O)N1C[C@@H]2[C@H](c3ccccc31)[C@@H](CO)N2C(=O)Nc1ccccc1F | -0.317
O=C(Nc1cccc(F)c1)N1CC(=O)N2[C@H](CO)[C@@H](c3ccc(-c4cccc(F)c4)cc3)[C@H]2C1 | 2.15
SMILES | IDE exosite inh
CCS(=O)(=O)N1CC(=O)N2[C@H](C1)[C@@H](c1ccc(-c3ccc(C)cc3)cc1)[C@@H]2CO | 0.295
O=C(c1ccc(F)cc1)N1C[C@@H]2N[C@H](C1)C2c1ccc(-c2ccc(F)cc2)cc1 (stereo partly specified) | 3.9
COc1ccccc1-c1ccc([C@H]2[C@@H](CO)N3CCCCN(C(=O)CN4CCOCC4)C[C@@H]23)cc1 | 0.407
O=C(c1cccc(F)c1)N1CCCCN2[C@@H](CO)[C@H](c3ccc(-c4ccncc4)cc3)[C@@H]2C1 | 1.14
COCC(=O)N1CCCCN2[C@H](C1)[C@@H](c1ccc(C#Cc3ccc(OC)cc3)cc1)[C@@H]2CO | 4.06
O=C(Cc1ccccc1)N1CC(=O)N2[C@H](CO)[C@@H](c3ccc(Br)cc3)[C@H]2C1 | 0.344
O=S(=O)(Cc1ccccc1)N1CCCCN2[C@H](C1)[C@@H](c1ccc(C#Cc3ccccc3)cc1)[C@@H]2CO | -1.87
COc1ccccc1-c1ccc([C@H]2[C@H]3CN(C(=O)CN4CCOCC4)CCCCN3[C@H]2CO)cc1 | -2.63
N#C[C@H]1[C@H](c2ccc(-c3cncnc3)cc2)[C@@H](CO)N1C(=O)CN1CCOCC1 | 0.853
CC(C)NC(=O)N1CCCCN2[C@H](C1)[C@H](c1ccc(Br)cc1)[C@@H]2CO | 1.61
Cc1ccccc1-c1ccc([C@@H]2[C@H](CO)N3CCCCN(S(=O)(=O)c4cn(C)cn4)C[C@@H]23)cc1 | -15.7*
COc1ccc(NC(=O)N2CCCCN3[C@H](C2)[C@@H](c2ccc(-c4ccccc4C)cc2)[C@@H]3CO)cc1 | -4.12*
O=C(C1CCOCC1)N1C[C@@H]2N[C@H](C1)C2c1ccc(-c2ccncc2)cc1 (stereo partly specified) | 2.09
Cc1ccccc1-c1ccc([C@@H]2[C@H]3CN(C(=O)c4cccnc4)CC(=O)N3[C@H]2CO)cc1 | -19.7*
O=C(C1CCOCC1)N1CC(=O)N2[C@H](CO)[C@@H](c3ccc(C#Cc4cccc(F)c4)cc3)[C@H]2C1 | -4.42*
C/C=C/c1ccc([C@H]2[C@H]3CN(C(=O)Cc4cccnc4)CC(=O)N3[C@H]2CO)cc1 | -0.491
CN1c2ccc(C#Cc3ccccc3F)cc2[C@H]2[C@H](CCN2C(=O)c2cnccn2)[C@H]1CO | 1.25
CO[C@H](CN(C)C(=O)c1cc(Cl)cc(Cl)c1)[C@@H](C)CN(C(=O)Nc1ccc(F)cc1)[C@@H](C)CO | 1.83
O=C(NC1CCCC1)N1CC(=O)N2[C@H](C1)[C@@H](c1ccc(-c3ccc(F)cc3)cc1)[C@@H]2CO | 1.21
CN1C(=O)c2cc(NC(=O)Nc3ccccc3Cl)ccc2OC[C@@H]2O[C@H](CC(=O)NCCCN3CCOCC3)CC[C@H]21 | -1.54
CO[C@@H]1CN(C)C(=O)c2cc(NC(=O)c3ccc(Oc4ccccc4)cc3)ccc2OC[C@H](C)NC[C@H]1C | -7.56*
O=C(c1ccccc1)N1CC(=O)N2[C@@H](CO)[C@@H](c3ccc(C#Cc4ccccc4)cc3)[C@@H]2C1 | -9.13*
CO[C@@H]1CC[C@H]2CCN(C)C(=O)CCCN(C)C(=O)c3cc(C#N)ccc3OC[C@@H]1O2 | 0.418
CC(C)C#Cc1ccc([C@@H]2[C@@H](CO)N3CCCCN(C(=O)NC(C)C)C[C@@H]23)cc1 | 1.07
O=C(CN1CCOCC1)N1CCCCN2[C@H](C1)[C@H](c1ccc(-c3ccccc3)cc1)[C@@H]2CO | 0.9
COCC(=O)N1CC(=O)N2[C@H](C1)[C@H](c1ccc(C#CC3CCCC3)cc1)[C@@H]2CO | 0.502
O=C(C[C@@H]1C[C@H]2c3cc(NC(=O)CC4CC4)ccc3O[C@H]2[C@@H](CO)O1)NCC1CC1 | -0.392
O=C(Cc1ccccc1)N1CC(=O)N2[C@H](C1)[C@@H](c1ccc(Br)cc1)[C@@H]2CO | -5.06*
